Growth inhibition data for 14 molecules are collected here from PubChem BioAssay.

The source made the active and inactive calls.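 The calls were made as follows: active = growth inhibition above 50% at the single 2 µM test dose, taken to imply half-maximal potency below 2 µM; inactive = the rest.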

This assay can be described thus: antimalarial activity against Dd2 strain (AID 2302).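 Also: 0% = DMSO untreated growth and 100% = chloroquine plus artemisinin killed control.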 To be noted: P. falciparum Dd2 in RBCs, LDH growth readout, 72 h; at 2 µM; hits give high values.
With `COC(=O)c1ccc(CCCNCC(O)c2cccc(C(F)(F)F)c2)cc1` (centres undefined), the growth inhibition was 88% (active).

Regarding `O=C(Nc1cc(C(F)(F)F)cc(C(F)(F)F)c1)Nc1cc(C(F)(F)F)cc(C(F)(F)F)c1`, the growth inhibition is 101% (active).

On to `COc1ccc2ncc(F)c(CCN3CCC(NCc4cc(Br)c5c(c4)OCCO5)CC3)c2n1`, for which the growth inhibition was 94% (active).

As to `O=C(Nc1ccc(F)cc1)c1nc2ccccc2nc1Cl`, the growth inhibition is 62% (active).

As to `CCOC(=O)c1ccc(NC(=O)Nc2cccc(-c3cccc(-c4nc5ccccc5[nH]4)c3)c2)cc1`, the growth inhibition was 99% (active).

`CCCCCCCCN1CCN(CCCCCCNc2c3ccccc3nc3ccccc23)CC1`: the growth inhibition is 100% (active).

As to `CCC(C(=O)Nc1ccccc1)n1nc(-c2ccc(C)c(S(=O)(=O)N3CCCCC3)c2)ccc1=O` (centres undefined), the growth inhibition was 67% (active).

In the case of `CC(C)(C)c1ccc(CNC(=O)c2ccc(CNC3CCC(N)CC3)s2)cc1` (centres undefined), the growth inhibition was 10% (inactive).

As to `COc1ccc2nccc(N3CCC(CCNCc4cc5c(cn4)OCCO5)CC3)c2c1`, the growth inhibition was 99% (active).

For the molecule `O=C(NC1CCC(N2CCC(c3nc4ccccc4s3)CC2)CC1)c1cc2ccccc2[nH]1` (centres undefined), the growth inhibition was 37% (inactive).

Take `COc1cc(NC(=O)c2cccs2)c(OC)cc1NC(=O)Nc1cccc(Cl)c1`: the growth inhibition is 10% (inactive).

In the case of `CNC(=O)c1cc(S(=O)(=O)Nc2ccc(OC)cc2)cs1`, the growth inhibition was 48% (inactive).

With `CN(C)CCOc1ccc(N2CCN(CCCCNC(=O)c3ccc(NC(=O)c4ccc(Cl)cc4)cc3)CC2)cc1`, the growth inhibition was 98% (active).

For `C[C@@H]1CN(C(c2cccc(O)c2)c2cccc(C(=O)N(C)c3cccc(F)c3)c2)[C@@H](C)CN1C(c1cccc(O)c1)c1cccc(C(=O)N(C)c2cccc(F)c2)c1` (some centres undefined), the growth inhibition was 85% (active).
